# Reference: PubChem BioAssay (NCI)
# This is part of a sample that, as a whole, favours compounds with a hit. Of some 83,000 tested, about 20% had one in any assay.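 Growth was measured after 48 h exposure to one concentration of compound in 96-well plates. Values under 10 count as active.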 Unmarked numbers belong to inactive results. Active and inactive are the calls of the source.
# What was measured:
# Experiment in all cases: NCI-60 one-dose screen, 48 h (100 = growth as untreated, 0 = no growth, -100 = all killed)
# RPMI-8226 leukemia = settings: 10 µM unless noted
# OVCAR-8 ovarian = settings: 10 µM unless noted
# OVCAR-5 ovarian = settings: 10 µM unless noted
# OVCAR-4 ovarian = settings: 10 µM unless noted
# SK-OV-3 ovarian = settings: 10 µM unless noted
# IGROV1 ovarian = settings: 10 µM unless noted
# OVCAR-3 ovarian = settings: 10 µM unless noted
# HS 578T breast = settings: 10 µM
# NCI/ADR-RES ovarian = settings: 10 µM unless noted
# T-47D breast = settings: 10 µM unless noted
# BT-549 breast = settings: 10 µM unless noted
# MDA-MB-435 melanoma = settings: 10 µM unless noted
# SW-620 colon = settings: 10 µM unless noted
# MCF7 breast = settings: 10 µM unless noted
# HCT-116 colon = settings: 10 µM unless noted
# HCC-2998 colon = settings: 10 µM unless noted
# KM12 colon = settings: 10 µM unless noted
SMILES,growth (RPMI-8226 leukemia),growth (OVCAR-8 ovarian),growth (OVCAR-5 ovarian),growth (OVCAR-4 ovarian),growth (SK-OV-3 ovarian),growth (IGROV1 ovarian),growth (OVCAR-3 ovarian),growth (HS 578T breast),growth (NCI/ADR-RES ovarian),growth (T-47D breast),growth (BT-549 breast),growth (MDA-MB-435 melanoma),growth (SW-620 colon),growth (MCF7 breast),growth (HCT-116 colon),growth (HCC-2998 colon),growth (KM12 colon)
Fc1ccc(-c2nnc(N3CCOCC3)c3ccccc23)cc1,111%,111%,108%,112%,109%,104%,109%,114%,109%,102%,81.4%,86.6%,100%,155%,87.9%,110%,109%
O=C(CSc1ccc(Cl)cc1)Nc1ccc(-c2nc3ccccc3s2)c(Cl)c1,38.5%,50.8%,99.1%,57.6%,94.7%,69.4%,-10.9% (active),79.1%,62%,34.4%,95.2%,77.9%,65.9%,47.7%,19.7%,81.1%,23%
O=C(Nc1cnc(C(F)(F)F)cn1)c1cc(Cl)ccc1O,-21.7% (active),4.89% (active),28.3%,14%,-5.59% (active),23.8%,15.6%,8.53% (active),8.26% (active),-13.2% (active),-21.3% (active),5.89% (active),10.9%,6.48% (active),1.13% (active),14.6%,3.91% (active)
CC1(C)C2CCC(O)(C(=O)O)C1C2 (stereo not drawn),114%,112%,112%,99.2%,103%,95.8%,118%,115%,116%,96.1%,104%,99.1%,115%,95.7%,117%,118%,118%
CCc1oc2ccccc2c1C(=O)c1cc(I)c(O)c(I)c1,55.2%,56.7%,86.5%,71%,105%,50.5%,13.6%,49.2%,-6% (active),98.9%,39.3%,-25.9% (active),19.2%,33.8%,22.3%,53.3%,27.2%
O=C1C2=C(C(=O)c3c(O)ccc(O)c31)N(c1ccc(N3CCOCC3)nc1)Cc1ccccc1O2,-20.6% (active),-10.6% (active),-45.2% (active),-97.8% (active),15.2%,-70.5% (active),-97.3% (active),27.5%,5.43% (active),-41% (active),-78.5% (active),-28.6% (active),-54.3% (active),-34.2% (active),-84.5% (active),-66.3% (active),-34.9% (active)
C=CCN(CCOC(=O)c1ccc([N+](=O)[O-])cc1)CCOC(=O)c1ccc([N+](=O)[O-])cc1,94.3%,98.7%,102%,99.5%,99.2%,88.1%,104%,101%,96.8%,90.5%,100%,107%,100%,96.3%,96.2%,105%,103%
ClCc1cccc(CSc2ncnc3c2ncn3Cc2cccc(CCl)c2)c1,-10.6% (active),-16.4% (active),116%,8.74% (active),65.5%,14%,28.4%,47.7%,-6.49% (active),-64.7% (active),-69.6% (active),9.56% (active),-45.6% (active),13.3%,-79.6% (active),-71.7% (active),57.9%
Cn1c(=O)c2c3c(oc2c2ccccc21)C(=O)c1ccccc1C3=O,51.1%,85.3%,120%,4.38% (active),93.6%,68.7%,21.6%,93.2%,76.9%,9.7% (active),77.4%,104%,86.2%,68.4%,71.7%,102%,91.5%
